According to PubChem BioAssay (NCATS):
Results filed as inconclusive are left out. Activity calls are given as the source filed them. The call rests on the fitted dose curve; in most records, active means well fitted activation curve with a large enough effect in the main read-out, with a control signal flat (not every such curve was filed as active); inconclusive means small, poorly fitted or top-dose-only effect, or effect the other way, or a change in a side signal; inactive means flat fitted curve, though single readings scatter.

What follows are compounds tested against 3',5'-cyclic-AMP phosphodiesterase 4B (Homo sapiens) (UniProt Q07343) (assay: qHTS Assay for Inhibitors of PDE-IV (AID 607)). Settings: HEK293 ACTOne CNG channel cells, membrane potential fluorescence; series mostly up to 22.9 µM.
3',5'-cyclic-AMP phosphodiesterase 4B (Homo sapiens), sequence (Q07343 whole entry, looked up): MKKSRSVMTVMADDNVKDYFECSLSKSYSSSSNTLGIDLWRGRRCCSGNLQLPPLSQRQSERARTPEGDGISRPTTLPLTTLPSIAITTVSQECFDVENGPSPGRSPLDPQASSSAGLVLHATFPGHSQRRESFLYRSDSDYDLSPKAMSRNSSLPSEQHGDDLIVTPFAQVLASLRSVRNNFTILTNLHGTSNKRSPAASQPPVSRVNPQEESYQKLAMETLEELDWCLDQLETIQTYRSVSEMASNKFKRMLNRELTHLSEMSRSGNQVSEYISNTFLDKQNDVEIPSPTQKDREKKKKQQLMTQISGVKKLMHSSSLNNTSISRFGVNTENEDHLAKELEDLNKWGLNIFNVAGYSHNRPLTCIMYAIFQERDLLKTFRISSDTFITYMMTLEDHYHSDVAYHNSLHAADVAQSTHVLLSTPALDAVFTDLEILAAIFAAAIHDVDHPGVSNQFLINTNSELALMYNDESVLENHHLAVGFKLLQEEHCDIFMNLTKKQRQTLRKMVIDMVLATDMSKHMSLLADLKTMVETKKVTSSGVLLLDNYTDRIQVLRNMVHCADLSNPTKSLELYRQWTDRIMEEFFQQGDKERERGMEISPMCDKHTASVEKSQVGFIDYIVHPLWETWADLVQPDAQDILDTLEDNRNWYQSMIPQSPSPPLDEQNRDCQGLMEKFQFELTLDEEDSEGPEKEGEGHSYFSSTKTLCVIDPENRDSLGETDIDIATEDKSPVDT
Method in brief: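 Live HEK293 cells with a modified cyclic nucleotide-gated (CNG) channel report intracellular cAMP via membrane-potential dye fluorescence (ex 535/em 590 nm). Endogenous PDE-IV was targeted. Compounds were tested at up to 22.9 uM final; RO 20-1724 100 uM served as control.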

Potency, inactive:
CN(C)CCCN1c2ccccc2Sc2ccc3ccccc3c21
ClC(=Nc1cccc2ccccc12)N(c1ccccc1)c1ccccc1
Cc1ccc(-c2nc(-c3nccc4ccccc34)oc2-c2ccccc2)cc1
COc1ccc2c(c1)N(CC[C@H]1CCCCN1C)c1ccccc1S2
Cc1nnc(S(=O)(=O)c2ccc(N=Nc3c(N)nc(N)nc3N)cc2)s1
COc1ccc2c(=O)cc(-c3ccncc3)oc2c1OC
COc1cccc2c1[C@H](CO)N1[C@H](C#N)[C@@H]3C[C@H](C(=O)O)[C@@H]([C@@H]1C2)N3C
CN(C)CCCN1c2ccc3ccccc3c2Sc2cccc(Cl)c21
COc1cccc(Nc2ncc3ncc(=O)n(C4CC4)c3n2)c1
CN(C)CCCN1c2ccc(O)cc2Sc2ccc(Cl)cc21
C=C(C)COc1ccc2c(c1)CCC1C2CC[C@]2(C)C(=O)/C(=N/O)CC12 (stereo partly specified)
CCCCNN
CC(CC(=O)O)(CC(=O)O)c1ccccc1
OC[C@@H]1O[C@@H](N2CCN([C@@H]3O[C@@H](CO)[C@@H](O)[C@H](O)[C@H]3O)CC2)[C@@H](O)[C@H](O)[C@H]1O
O=C1c2ccccc2C(O)(O)[C@@]1(O)[C@]1(O)C(=O)c2ccccc2C1(O)O
c1ccc2cc(NCNc3ccc4ccccc4c3)ccc2c1
NCCSCCC(=O)O
O=C1Oc2ccccc2C(=O)/C1=C\N1C(=O)N/C(=C\c2ccccc2O)C1=O
CC(=O)Nc1ccc(Cc2ccc3[nH]c(=O)cc(C)c3c2)cc1
Cc1cccc(CNc2ncnc3ccc(-c4ccc(C(=O)N(C)C)cc4)cc23)c1
COc1ccc2nc3cc(Cl)ccc3c(Nc3ccc(O)c(CN4CCN(C)CC4)c3)c2c1
C[C@@H]1CCCN(C[C@@H](O)CN2CCCc3ccccc32)C1
C[N+](C)([O-])CCC=C1c2ccccc2CCc2ccccc21
Cc1cc(Cl)nc(NC(=O)CSc2ccc(Cl)cc2)n1
CSc1ccc2c(c1)N(CCCN(C)C)c1ccccc1S2
C[C@@]12CC[C@@H]3[C@@H](CC[C@H]4C[C@@H](O)CC[C@]43C)[C@H]1CC[C@@H]2c1cc(C(F)(F)F)n[nH]1
CC(=O)O[C@H]1CC[C@@]2(C)C(=CC[C@@H]3[C@@H]4CC[C@H](c5cc(C(F)(F)F)n(C(C)=O)n5)[C@]4(C)CC[C@@H]32)C1
O=C1C(Cl)=C(Sc2nnc3c4ccccc4c4ccccc4c3n2)C(=O)c2ccccc21
Cc1c(S(=O)(=O)O)ccc(N=Nc2c(O)c(C(=O)O)cc3ccccc23)c1Cl
Cc1ccc(N=Nc2c(O)c3ccccc3[nH]c2=O)c(S(=O)(=O)N(C)C)c1
O=[N+]([O-])c1ccc(S(=O)(=O)Cc2ccccc2)c2nonc12
Cn1c(=S)c2[nH]c(SCCCc3ccccc3)nc2n(C)c1=O
C[C@]12CC[C@H]3c4ccc(O)cc4CC[C@@H]3[C@H]1CC[C@@H]2OC(=O)CCc1ccccc1
Nc1nc(Sc2ccc([N+](=O)[O-])c3nonc23)c2[nH]cnc2n1
CN(C)CCCn1c2c3ccccc3ccc2c2oc(=O)c3ccccc3c21
CC(C)[C@H](Sc1nc(N)nc2nc[nH]c12)C(=O)O
